The text below walks through data of publication PMC7862700, “An all-to-all approach to the identification of sequence-specific readers for epigenetic DNA modifications on cytosine”.

Common to all, as to experiment: DAPPL (digital affinity profiling via proximity ligation, sequencing); 10 mM Tris-HCl pH 7.5, 50 mM NaCl, 1 mM DTT, 4% glycerol, room temperature, 30 min; GST-TFs on glutathione beads, 16-mer random dsDNA library, 0.1% formaldehyde crosslink after washing; high values mean tight binding
Common to all, as to details: protein: recombinant; tags: N-terminal GST; dsDNA, one strand shown

One assay has as its target T1, FLI1 (Homo sapiens, UniProt Q01543 1-452).
T1 sequence: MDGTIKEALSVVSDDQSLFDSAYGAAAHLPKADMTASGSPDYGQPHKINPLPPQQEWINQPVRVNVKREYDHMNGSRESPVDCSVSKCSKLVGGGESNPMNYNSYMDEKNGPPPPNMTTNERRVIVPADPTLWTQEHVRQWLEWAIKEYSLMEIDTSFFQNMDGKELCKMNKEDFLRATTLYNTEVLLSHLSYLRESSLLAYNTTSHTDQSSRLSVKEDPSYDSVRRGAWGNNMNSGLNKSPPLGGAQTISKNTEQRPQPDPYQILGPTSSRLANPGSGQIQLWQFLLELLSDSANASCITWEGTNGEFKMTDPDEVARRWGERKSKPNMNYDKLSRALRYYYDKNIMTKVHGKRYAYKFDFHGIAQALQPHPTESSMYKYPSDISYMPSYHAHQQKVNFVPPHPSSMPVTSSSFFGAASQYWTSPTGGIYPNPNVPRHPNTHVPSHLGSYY
Put shortly: (§1)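 GST fusions of human transcription factors were expressed in yeast and captured with glutathione beads. Once given DNA barcodes and pooled alongside a tag-only sample, they were incubated for 30 min at room temperature with 200 nmole of a random double-stranded 16-mer DNA library in Tris/NaCl/DTT/glycerol buffer, then washed, crosslinked (0.1% formaldehyde), proximity-ligated, PCR-amplified and sequenced on an Illumina NextSeq500. The binding signal of each hexamer is its read frequency for a factor divided by its frequency for the tag-only sample.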

The target in another assay is T2, ELK1 (Homo sapiens, UniProt P19419 1-428).
T2 sequence: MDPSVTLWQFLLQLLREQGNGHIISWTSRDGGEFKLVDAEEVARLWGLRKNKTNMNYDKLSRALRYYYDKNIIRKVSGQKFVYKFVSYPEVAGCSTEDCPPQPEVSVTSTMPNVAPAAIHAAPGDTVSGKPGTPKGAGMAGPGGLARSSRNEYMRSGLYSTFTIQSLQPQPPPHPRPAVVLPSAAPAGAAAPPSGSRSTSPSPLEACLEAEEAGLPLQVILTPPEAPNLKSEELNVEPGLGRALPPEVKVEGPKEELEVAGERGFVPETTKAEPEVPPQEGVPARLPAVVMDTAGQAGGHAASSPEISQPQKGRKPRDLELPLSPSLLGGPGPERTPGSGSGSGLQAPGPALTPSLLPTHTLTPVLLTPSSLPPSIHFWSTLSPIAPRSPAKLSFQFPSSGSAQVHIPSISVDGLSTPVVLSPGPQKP
Put shortly:
as §1

In a further assay the target is T3, GABPA (Homo sapiens, UniProt Q06546 1-454).
T3 sequence: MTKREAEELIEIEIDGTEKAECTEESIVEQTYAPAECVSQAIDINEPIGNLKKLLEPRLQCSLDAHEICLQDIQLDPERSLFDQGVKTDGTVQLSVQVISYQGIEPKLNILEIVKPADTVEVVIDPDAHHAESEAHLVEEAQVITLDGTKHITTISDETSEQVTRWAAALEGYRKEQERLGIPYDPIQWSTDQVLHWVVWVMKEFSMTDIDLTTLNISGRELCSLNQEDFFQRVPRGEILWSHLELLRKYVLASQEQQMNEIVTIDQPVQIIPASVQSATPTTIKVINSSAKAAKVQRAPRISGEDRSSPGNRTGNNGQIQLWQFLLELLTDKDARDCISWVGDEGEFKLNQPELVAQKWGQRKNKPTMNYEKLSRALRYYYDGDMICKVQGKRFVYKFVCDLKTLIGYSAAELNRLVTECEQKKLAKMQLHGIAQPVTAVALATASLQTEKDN
The method in brief: as §1

In a further assay the target is T4, ERG (Homo sapiens, UniProt P11308 1-479).
T4 sequence: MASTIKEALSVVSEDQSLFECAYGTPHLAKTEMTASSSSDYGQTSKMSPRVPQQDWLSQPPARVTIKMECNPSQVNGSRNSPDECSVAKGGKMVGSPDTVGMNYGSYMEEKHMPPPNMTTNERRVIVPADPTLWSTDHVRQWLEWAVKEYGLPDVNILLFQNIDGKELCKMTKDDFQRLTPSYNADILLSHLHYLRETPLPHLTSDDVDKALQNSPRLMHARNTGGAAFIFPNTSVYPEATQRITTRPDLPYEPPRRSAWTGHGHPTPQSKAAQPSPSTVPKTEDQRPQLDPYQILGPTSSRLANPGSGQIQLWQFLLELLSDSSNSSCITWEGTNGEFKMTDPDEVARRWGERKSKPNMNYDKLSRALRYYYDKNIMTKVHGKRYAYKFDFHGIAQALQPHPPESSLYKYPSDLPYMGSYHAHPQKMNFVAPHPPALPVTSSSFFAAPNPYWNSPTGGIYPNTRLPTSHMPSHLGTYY
The method in brief:
as §1

The target in the next assay is ELF1 (Homo sapiens, UniProt P32519 1-619). Put shortly: as §1
The target of a further assay is T5, EHF (Homo sapiens, UniProt Q9NZC4 1-300).
T5 sequence: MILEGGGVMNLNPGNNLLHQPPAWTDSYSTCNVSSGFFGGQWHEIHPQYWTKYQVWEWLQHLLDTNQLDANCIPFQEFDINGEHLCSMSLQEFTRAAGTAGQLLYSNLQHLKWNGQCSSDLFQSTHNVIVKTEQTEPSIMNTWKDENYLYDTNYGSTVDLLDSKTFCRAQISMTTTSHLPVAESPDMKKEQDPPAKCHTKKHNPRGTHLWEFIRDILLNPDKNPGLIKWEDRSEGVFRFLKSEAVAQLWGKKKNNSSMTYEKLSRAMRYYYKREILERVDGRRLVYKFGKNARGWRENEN
The method in brief:
as §1

A further assay concerns the target SPI1 (Homo sapiens, UniProt P17947 1-270). Put shortly: as §1
In the next assay the target is SPIB (Homo sapiens, UniProt Q01892 1-262). The method in brief: as §1
The target of another assay is T6, ELK3 (Homo sapiens, UniProt P41970 1-407).
T6 sequence: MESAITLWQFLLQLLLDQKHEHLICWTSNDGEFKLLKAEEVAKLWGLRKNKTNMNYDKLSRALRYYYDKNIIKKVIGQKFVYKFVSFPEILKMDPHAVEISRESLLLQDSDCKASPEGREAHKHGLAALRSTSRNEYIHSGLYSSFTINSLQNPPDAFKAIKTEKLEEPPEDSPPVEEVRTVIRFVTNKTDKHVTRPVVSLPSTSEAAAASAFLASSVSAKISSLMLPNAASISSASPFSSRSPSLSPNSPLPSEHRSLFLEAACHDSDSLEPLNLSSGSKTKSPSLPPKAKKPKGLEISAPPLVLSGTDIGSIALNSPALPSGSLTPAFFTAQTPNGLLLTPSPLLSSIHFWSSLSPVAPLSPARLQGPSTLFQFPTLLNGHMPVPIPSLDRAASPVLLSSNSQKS
The method in brief: as §1

ELF1, sequence (P32519 whole entry): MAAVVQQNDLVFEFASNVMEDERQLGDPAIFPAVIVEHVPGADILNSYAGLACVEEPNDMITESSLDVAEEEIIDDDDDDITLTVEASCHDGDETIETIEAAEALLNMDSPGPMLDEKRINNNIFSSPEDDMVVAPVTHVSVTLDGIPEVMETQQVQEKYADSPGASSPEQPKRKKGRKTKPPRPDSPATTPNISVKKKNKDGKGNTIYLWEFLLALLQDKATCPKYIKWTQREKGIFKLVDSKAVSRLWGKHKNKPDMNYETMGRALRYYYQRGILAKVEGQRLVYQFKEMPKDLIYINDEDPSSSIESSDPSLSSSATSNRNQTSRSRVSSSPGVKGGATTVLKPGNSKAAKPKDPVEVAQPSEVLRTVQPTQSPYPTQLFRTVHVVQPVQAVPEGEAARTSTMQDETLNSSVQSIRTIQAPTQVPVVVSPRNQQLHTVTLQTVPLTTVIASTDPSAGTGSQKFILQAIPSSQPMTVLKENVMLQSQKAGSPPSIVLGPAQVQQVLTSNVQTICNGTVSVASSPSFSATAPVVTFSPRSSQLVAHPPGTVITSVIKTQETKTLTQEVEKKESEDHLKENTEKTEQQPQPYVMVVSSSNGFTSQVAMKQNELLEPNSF
SPIB, sequence (Q01892 whole entry): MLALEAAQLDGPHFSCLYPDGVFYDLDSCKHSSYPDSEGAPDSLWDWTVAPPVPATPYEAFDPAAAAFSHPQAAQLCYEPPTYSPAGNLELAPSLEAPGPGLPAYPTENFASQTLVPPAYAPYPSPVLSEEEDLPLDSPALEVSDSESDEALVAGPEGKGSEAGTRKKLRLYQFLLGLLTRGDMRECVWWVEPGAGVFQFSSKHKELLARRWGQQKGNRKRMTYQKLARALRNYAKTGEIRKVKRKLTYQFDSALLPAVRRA

For the sequence CTCGTC, the binding signal is 1.49 fold enrichment (6-mer frequency, TF over GST control) with FLI1; 1.27 fold enrichment (6-mer frequency, TF over GST control) in the assay with ELK1; 1.51 fold enrichment (6-mer frequency, TF over GST control) in the assay with GABPA; 1.37 fold enrichment (6-mer frequency, TF over GST control) with ERG; 1.36 fold enrichment (6-mer frequency, TF over GST control) in the assay with ELF1; 1.36 fold enrichment (6-mer frequency, TF over GST control) with EHF. The binding signal with SPI1 was 1.34 fold enrichment (6-mer frequency, TF over GST control); with SPIB, 1.39 fold enrichment (6-mer frequency, TF over GST control); with ELK3, 1.46 fold enrichment (6-mer frequency, TF over GST control).

On to CTCGTT, for which the binding signal with FLI1 was 1.18 fold enrichment (6-mer frequency, TF over GST control); with ELK1, 1.31 fold enrichment (6-mer frequency, TF over GST control); with GABPA, 1.26 fold enrichment (6-mer frequency, TF over GST control); with ERG, 1.25 fold enrichment (6-mer frequency, TF over GST control); with ELF1 it was 1.27 fold enrichment (6-mer frequency, TF over GST control); with EHF it was 1.27 fold enrichment (6-mer frequency, TF over GST control). The binding signal in the assay with SPI1 is 1.35 fold enrichment (6-mer frequency, TF over GST control); in the assay with SPIB, 1.24 fold enrichment (6-mer frequency, TF over GST control); with ELK3, 1.15 fold enrichment (6-mer frequency, TF over GST control).

For the sequence ATATAA, the binding signal with FLI1 was 1.15 fold enrichment (6-mer frequency, TF over GST control); with ELK1, 1.22 fold enrichment (6-mer frequency, TF over GST control); with GABPA it was 1.2 fold enrichment (6-mer frequency, TF over GST control); with ERG, 1.15 fold enrichment (6-mer frequency, TF over GST control); with ELF1 it was 1.24 fold enrichment (6-mer frequency, TF over GST control); with EHF, 1.21 fold enrichment (6-mer frequency, TF over GST control). Further, the binding signal in the assay with SPI1 was 1.1 fold enrichment (6-mer frequency, TF over GST control); with SPIB it was 1.22 fold enrichment (6-mer frequency, TF over GST control); in the assay with ELK3, 1.25 fold enrichment (6-mer frequency, TF over GST control).

As to TTCCAA, the binding signal in the assay with FLI1 was 1.39 fold enrichment (6-mer frequency, TF over GST control); with ELK1, 1.19 fold enrichment (6-mer frequency, TF over GST control); in the assay with GABPA, 1.34 fold enrichment (6-mer frequency, TF over GST control); with ERG, 1.26 fold enrichment (6-mer frequency, TF over GST control); in the assay with ELF1 it was 1.31 fold enrichment (6-mer frequency, TF over GST control); with EHF, 1.26 fold enrichment (6-mer frequency, TF over GST control). For the same sequence, the binding signal was 1.11 fold enrichment (6-mer frequency, TF over GST control) in the assay with SPI1; 1.29 fold enrichment (6-mer frequency, TF over GST control) with SPIB; 1.26 fold enrichment (6-mer frequency, TF over GST control) in the assay with ELK3.

With AATACC, the binding signal was 1.25 fold enrichment (6-mer frequency, TF over GST control) in the assay with FLI1; 1.09 fold enrichment (6-mer frequency, TF over GST control) in the assay with ELK1; 1.09 fold enrichment (6-mer frequency, TF over GST control) with GABPA; 1.21 fold enrichment (6-mer frequency, TF over GST control) in the assay with ERG; 1.19 fold enrichment (6-mer frequency, TF over GST control) with ELF1; 1.19 fold enrichment (6-mer frequency, TF over GST control) in the assay with EHF. Further, the binding signal with SPI1 was 1.14 fold enrichment (6-mer frequency, TF over GST control); in the assay with SPIB, 1.16 fold enrichment (6-mer frequency, TF over GST control); with ELK3 it was 1.25 fold enrichment (6-mer frequency, TF over GST control).

Consider TGTTCC, for which the binding signal with FLI1 is 1.69 fold enrichment (6-mer frequency, TF over GST control); in the assay with ELK1, 1.61 fold enrichment (6-mer frequency, TF over GST control); with GABPA, 1.74 fold enrichment (6-mer frequency, TF over GST control); with ERG, 1.68 fold enrichment (6-mer frequency, TF over GST control); in the assay with ELF1, 1.66 fold enrichment (6-mer frequency, TF over GST control); in the assay with EHF it was 1.83 fold enrichment (6-mer frequency, TF over GST control). Besides, the binding signal with SPI1 was 1.81 fold enrichment (6-mer frequency, TF over GST control); in the assay with SPIB it was 1.8 fold enrichment (6-mer frequency, TF over GST control); with ELK3 it was 1.5 fold enrichment (6-mer frequency, TF over GST control).

For CTCAAT, the binding signal with FLI1 is 1.28 fold enrichment (6-mer frequency, TF over GST control); with ELK1, 1.2 fold enrichment (6-mer frequency, TF over GST control); with GABPA, 1.28 fold enrichment (6-mer frequency, TF over GST control); in the assay with ERG, 1.27 fold enrichment (6-mer frequency, TF over GST control); in the assay with ELF1, 1.23 fold enrichment (6-mer frequency, TF over GST control); with EHF, 1.25 fold enrichment (6-mer frequency, TF over GST control). Moreover, the binding signal with SPI1 was 1.33 fold enrichment (6-mer frequency, TF over GST control); with SPIB, 1.36 fold enrichment (6-mer frequency, TF over GST control); with ELK3, 1.34 fold enrichment (6-mer frequency, TF over GST control).

GTTTCG: the binding signal was 1.28 fold enrichment (6-mer frequency, TF over GST control) in the assay with FLI1; 1.22 fold enrichment (6-mer frequency, TF over GST control) in the assay with ELK1; 1.22 fold enrichment (6-mer frequency, TF over GST control) in the assay with GABPA; 1.25 fold enrichment (6-mer frequency, TF over GST control) with ERG; 1.27 fold enrichment (6-mer frequency, TF over GST control) with ELF1; 1.33 fold enrichment (6-mer frequency, TF over GST control) with EHF. Moreover, the binding signal in the assay with SPI1 was 1.25 fold enrichment (6-mer frequency, TF over GST control); with SPIB, 1.23 fold enrichment (6-mer frequency, TF over GST control); with ELK3 it was 1.15 fold enrichment (6-mer frequency, TF over GST control).
